Assay outcomes deposited in PubChem BioAssay by National Center for Advancing Translational Sciences (NCATS).
This is a sample that favours compounds with a hit; in the whole collection about 8.7% have one here.
Pf growth 48h: Primary qHTS for delayed death inhibitors of the malarial parasite plastid, 48 hour incubation; P. falciparum luciferase growth in erythrocytes, 48 h; actives 5.9% (n = 310,000); Potency, µM (doses to about 28.7 µM), most hits filed as inhibitors
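Read-out is firefly luciferase luminescence from an integrated reporter in P. falciparum, so falling signal marks reduced parasite growth. Infected erythrocytes were at 2% hematocrit and 0.1% parasitemia (final) in Albumax-supplemented RPMI 1640.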
VACV mCherry inh: qHTS for Stage-Specific Inhibitors of Vaccinia Orthopoxvirus: mCherry Reporter Primary qHTS | AID 720579, 2013 | actives 0.63% (n = 310,000) | Potency, µM (top dose mostly 36.5 µM), usual class: inhibitors | Vaccinia virus mCherry reporter infection, fluorescence; calls by dose curve; tested in A549 cells; further: nearly all actives have a fitted effect of over 35% in size
AMA1 RON2 block: qHTS for Inhibitors of AMA1-RON; Towards Development of Antimalarial Drug Lead: Primary Screen. Plasmodium falciparum AMA1 (3D7) - RON2 peptide interaction. AlphaScreen AMA1-biotinylated RON2 peptide binding. Potency, µM (highest dose often 58.2 µM), usual class: inhibitors. AID 720542, 2013. actives 0.2% (n = 360,000); further: nearly all actives have a fitted effect of over 45% in size
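AMA1 (3D7) with his tag at 25 nM final met compounds first, then biotinylated RON2 peptide at 25 nM; detection used donor plus acceptor beads, 10 µg/mL apiece, read by AlphaScreen after 30 min at room temperature.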
Pf growth 96h: Primary qHTS for delayed death inhibitors of the malarial parasite plastid, 96 hour incubation; P. falciparum luciferase reporter growth, 96 h; Potency, µM (doses to about 28.7 µM), most hits filed as inhibitors; actives 6.9% (n = 320,000)
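Two-generation exposure (96 h) targets delayed-death phenotype. Reporter parasites carrying integrated firefly luciferase, in red cells at 2% hematocrit and 0.05% parasitemia final, kept at 37 C, 5% CO2; luminescence loss indicates inhibition.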
Vaccinia Venus: qHTS for Stage-Specific Inhibitors of Vaccinia Orthopoxvirus: Venus Reporter Primary qHTS; Potency, µM (top dose mostly 36.5 µM), hits mostly inhibitors; Vaccinia virus Venus reporter expression, fluorescence; actives 0.46% (n = 330,000); calls by dose curve; tested in A549 cells; further: nearly all actives have a fitted effect of over 30% in size
Numbers stand for hits; 0 = inactive; ? = inconclusive; - = no result shown; ! = not confirmed by another sample; [ ] = remark or other dose. Unless noted, the call rests on the fitted dose curve; in most records, active means well fitted curve in the direction sought with a large enough effect; inconclusive means small, poorly fitted or top-dose-only effect, or another doubt; inactive means no such curve, though single readings can be large; an effect the other way counts as inactive or inconclusive.

SMILES	Pf growth 48h	VACV mCherry inh	AMA1 RON2 block	Pf growth 96h	Vaccinia Venus
CCOC(=O)c1c(C)nc2sc3c(=O)n(-c4ccc(C(C)=O)cc4)cnc3c2c1-c1ccc(Cl)cc1	-	0	0	3.7µM	0
CCCCSc1ncnc2c1c(-c1ccccc1)cn2-c1cccc(F)c1	-	0	-	-	0
CN(C)S(=O)(=O)c1ccc(C(=O)NC2CC(=O)N(c3ccc4c(c3)OCCO4)C2)cc1 (centres undefined)	-	0	-	-	0
O=C(Cc1ccccc1)NNc1c2ccccc2nc2ccccc12	0	0	0	0	0
CN1C(=O)[C@@H]2C[C@@]3([C@@]45C[C@H]6C(=O)N(C)[C@@H](Cc7ccccc7)C(=O)N6[C@@H]4Nc4ccccc45)c4ccccc4N[C@H]3N2C(=O)[C@@H]1Cc1ccccc1	12µM	?	0	?	0
Cc1ccc(Cl)cc1N1CCN(C(=O)C2CCN(Cc3nc(-c4cccc(Cl)c4)oc3C)CC2)CC1	-	0	-	-	?
COCCN1Cc2cccc(C(=O)Nc3cccc(-c4nc5ccccc5[nH]4)c3)c2C1=O	1.9µM	?	0	?	?
O=C1CCCc2[nH]c(=O)c(C(=O)NCc3ccccc3)cc21	-	0	-	-	0
Cc1ccc(NC(=O)Cn2cc(C(=O)C3CCCCC3)c3ccccc32)cc1	-	0	-	-	0
Cc1c(Cl)cccc1NC(=S)N=Nc1c(O)n(CN2CCOCC2)c2ccccc12	3.7µM	0	0	0	0
Cc1ccc2oc(=O)c3cc(C(=O)Nc4cccc(C#N)c4)sc3c2c1	-	0	-	-	0
COCC(=O)Nc1cc(C(=O)N2CCCOc3c(cccc3OC)C2)c2c(c1)nc(C1CCC1)n2C	-	0	-	-	0
O=C(Nc1nccs1)c1cccc(S(=O)(=O)N2CCCC2)c1	0	0	0	0	0
O=C(Cc1ccc(Cl)cc1)N1CCOCC1	0	0	0	14.7µM	0
CCC12CN3CC(C)(CN(C1)C3c1c(C)n(C)c3ccccc13)C2=O (centres undefined)	-	0	-	-	0
CCOC(=O)CSc1nc2ccccc2c(=O)n1CCCCCC(=O)NCc1ccco1	12µM	-	0	0	-
FC(F)(F)c1cc(-c2ccccc2)nc(NCc2cccnc2)n1	3.7µM	?	0	?	?
C[C@@H](N)C(=O)N[C@H]1CCC2C3CC=C4C[C@@H](O)CC[C@]4(C)C3CC[C@@]21C (some centres undefined)	-	0	0	-	0
CCCCNC(=S)N/N=C/c1sccc1C	?	0	0	?	0
Cc1[nH]nc2nc(SCC(=O)NCC3CCCO3)n(-c3ccc(Br)cc3)c(=N)c12 (centres undefined)	10µM	-	0	0	?
O=C1N[C@@H](Cc2ccccc2)COC(=O)[C@@H](Cc2ccc(F)cc2)CC/C=C/C[C@@H]1CC(=O)N(CCO)Cc1ccccc1	-	10µM	0	-	?
CCOc1ccc(NC(=O)c2nn(C)c3c2CS(=O)(=O)c2ccccc2-3)cc1	-	0	-	-	0
Cc1cc(C)nc(N/C(=N\S(=O)(=O)Cc2ccccc2)Nc2ccc(F)c(Cl)c2)n1	0	0	0	9.28µM	0
CCOc1ccc(N=c2cc(-c3ccc(OC)cc3)oc3ccccc23)cc1	?	0	14.1µM	?	0
C=CCN=C1N[C@@H](c2ccccc2)C(C(=O)OC)=C(C)N1CCOC	0	0	0	10.4µM!	0
SMILES	Pf growth 48h	VACV mCherry inh	AMA1 RON2 block	Pf growth 96h	Vaccinia Venus
COc1ccc(CNC(=O)c2cc3c(=O)n(Cc4cccs4)ccc3nc2C)cc1	-	0	-	-	0
CC(=O)NCCn1c(SCC(=O)NCCC(C)C)nc2ccccc2c1=O	0	-	0	-	-
C/C=C/Cn1c(SCCCc2ccccc2)nc2c1c(=O)[nH]c(=O)n2C	?	0	0	0.93µM	?
O=C1CC(c2nc(-c3ccccc3)no2)CN1c1ccc2c(c1)OCCO2 (centres undefined)	-	0	-	-	0
CC(C)Oc1ccc(C(=O)Nc2cccc(S(=O)(=O)N3CCCC3)c2)cc1	-	?	0	-	0
COc1cccc(CN2C(=O)C(C)N(C(=O)c3ccccc3)c3ccccc32)c1 (centres undefined)	?	0	0	10µM	0
CC(C)c1ccc(/C=C(\c2nc3ccccc3[nH]2)S(=O)(=O)c2ccccc2)cc1	5.9µM	8.9µM	0	2.3µM	10µM
Cc1ccc(CNC(=O)CSc2nc3n[nH]c(C)c3c(=N)n2-c2cccc(C)c2)cc1	-	0	0	9.3µM	0
Fc1cccc(NCc2cccn2-c2nnc(N3CCOCC3)s2)c1	-	0	-	-	0
Cc1cc(C)n(-c2nc(NCCN(C)C)c3c4c(sc3n2)CCCC4)n1	?	?	0	0	0
CCCc1[nH]n(-c2ccc([N+](=O)[O-])cc2)c(=O)c1C=NCCCn1ccnc1	13µM	0	0	0	0
O=C1CN(C(=O)COc2cccc(F)c2)c2ccccc2N1	0	-	-	?	-
Cc1cc(NC(=O)CSc2ccc3nnc(-c4cccc(F)c4)n3n2)no1	1.9µM	0	0	?	0
N#CC(=C(/N)Sc1ccccc1N)/C(C#N)=C(\N)Sc1ccccc1N	-	0	-	-	0
Cc1ccc(C)c(N2CCN(C(=O)C(CC(C)C)NS(=O)(=O)c3ccc4nc(C)sc4c3)CC2)c1 (centres undefined)	-	0	-	-	0
CCOC(=O)c1[nH]c2ccc(OCC)cc2c1NC(=O)CN1CCN(c2ccccn2)CC1	7.4µM	-	0	4.7µM	?
COc1ccc(N2CCN(C(c3ccccc3F)c3sc4nc(-c5ccco5)nn4c3O)CC2)cc1 (centres undefined)	-	0	-	-	0
S=c1nc(C2CCCCC2)[nH]c2ccccc12	0	0	0	2.3µM	0
O=C(CSc1ccc(-c2cccnc2)nn1)Nc1ccccc1	0	0	0	12µM	0
Cc1cccc(C)c1NS(=O)(=O)c1cc2c3c(c1)CC(=O)N3CCC2	9.28µM	-	0	?	-
CN(Cc1cnc2ccccn12)C(=O)c1cc(NC(=O)c2ccccc2)cc2ncn(C3CCCC3)c12	-	0	-	-	0
COc1ccccc1NC(=O)C(C)Sc1nc2ccccc2c(=O)n1CC1CCCO1 (centres undefined)	10µM	0	0	?	0
CC(=C/c1ccc(C(C)C)cc1)/C=N/NC(=O)c1ccncc1	13.1µM	-	0	?	-
COC(=O)C(Cc1ccccc1)NC(=O)CNS(=O)(=O)c1ccc(Br)cc1 (centres undefined)	0	0	0	0	0
O=C1CC(c2ccco2)CC(O)=C1C=NCCO (centres undefined)	0	0	0	0	0
SMILES	Pf growth 48h	VACV mCherry inh	AMA1 RON2 block	Pf growth 96h	Vaccinia Venus
O=C(N/N=C/C(Br)=C\c1ccccc1)c1ccc2nc[nH]c2c1	0	0	0	?	0
COc1ccccc1C(=O)/C=C/c1ccc(N2CCCCC2)c([N+](=O)[O-])c1	?	?	?	7.38µM	?
COc1ccc(N2C(=O)/C(=C/c3ccc([N+](=O)[O-])cc3)C=C2c2ccccc2)cc1	?	0	0	13.1µM	0
COc1cccc(CN2C(=O)c3ccccc3Sc3ccc(C(=O)NCc4ccccc4)cc32)c1	-	0	-	-	0
Cc1oc(-c2cccc(F)c2)nc1CN1CCCCC1CCn1cccn1 (centres undefined)	13.1µM	-	0	0	-
CN1C(=O)C(=Cc2cccnc2)C(=O)N(C)C1=O	0	0	0	0	0
COCCNC(=O)C1CC(=O)N(C2CCCCC2)C1 (centres undefined)	0	0	0	0	0
Cc1oc2c(CN3CCCC(C)C3)c(O)ccc2c(=O)c1-c1ccccc1 (centres undefined)	6.57µM	-	0	8.28µM	-
CSc1ccc(C(=O)C2CCCN(C(=O)c3nonc3C)C2)cc1 (centres undefined)	15µM	0	0	0	0
